Most compounds without a hit are left out; they make up all but 8.3% or so of the library.
LASV entry inh – blocks Lassa virus binding to or entry into cells. Lassa virus pseudotype entry inhibition, cell reporter. Potency, µM (doses to about 37.9 µM), for the others: top-dose activity change, negative = inhibition, hits mostly inhibitors. 300,000 tested, 1.2% active. AID 540256; calls by dose curve; tested in HEK293 cells; also: potency is read from the fitted curve at half-maximal effect; nearly all actives have a fitted effect of over 50% in size
FMDV inh – antivirals against foot and mouth disease virus | FMDV antiviral cell-based qHTS | Potency, µM (series often up to 57.9 µM), inactives show at the highest dose activity change, negative = inhibition, actives largely listed as inhibitors | 410,000 tested, 1.2% active; calls by dose curve; tested in HEK293T cells; also: read-out not given here; potency is read from the fitted curve at half-maximal effect; nearly all actives have a fitted effect of over 45% in size
FBPA Giardia inh – blocks Giardia fructose-bisphosphate aldolase activity; purified Giardia FBPA; Potency, µM (highest dose often 59.6 µM), for the others: at the top dose activity, negative = inhibition, hits mostly inhibitors; 290,000 tested, 0.71% active; also: potency is read from the fitted curve at half-maximal effect; nearly all actives have a fitted effect of over 55% in size
Target sequence (A8B2U2 whole entry, looked up): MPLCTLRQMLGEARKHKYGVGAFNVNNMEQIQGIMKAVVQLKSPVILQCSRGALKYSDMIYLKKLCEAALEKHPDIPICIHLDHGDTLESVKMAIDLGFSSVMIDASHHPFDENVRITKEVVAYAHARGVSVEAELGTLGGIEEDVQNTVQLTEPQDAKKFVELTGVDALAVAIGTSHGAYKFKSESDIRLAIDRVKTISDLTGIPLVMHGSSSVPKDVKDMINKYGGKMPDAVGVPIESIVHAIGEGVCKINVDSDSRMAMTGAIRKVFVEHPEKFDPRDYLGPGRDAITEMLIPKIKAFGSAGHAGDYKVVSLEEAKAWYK
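Giardia FBPA (40 nM reagent) was preincubated 10 min at RT with compound (up to 57.5 uM final), then substrate plus GAPDH/TPI/NAD/arsenate coupling system with diaphorase/resazurin was added; resorufin fluorescence (525/598 nm) was read after 20 min.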
HCMV antiviral – human cytomegalovirus inhibition | HFF cells, HCMV-luciferase reporter, 72 h; hits give low values | activity change, negative = inhibition, % at 57.5 µM | 410,000 tested, 4.5% active | AID 1259415; in the data active = activity change below about -60%; inconclusive = no clear call, values can overlap the other calls; inactive = above about -39%
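After 16 h attachment at 37C, HFF cells received test compound and HCMV-luciferase (1 PFU/cell); reporter luminescence read 72 h later, data normalized against buffer-only and known inhibitor Salinomycin.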
HCV inhibitor – HCV inhibition | 340,000 tested, 3.4% active | Huh7.5.1 HCVcc-Cre infection, luciferase reporter, 44 h | Potency, µM (series often up to 41.8 µM), without a hit: top-dose activity change, negative = inhibition, usual class: inhibitors; also: potency is read from the fitted curve at half-maximal effect
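HCVcc-Cre virus at an moi near 0.5 was added right after compound to cells cultured 4 h from seeding (1,000 cells/well). Luciferase activity was determined 44 h later, 15 min after substrate addition at RT.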
Marburg entry inh – inhibitors of Marburg virus binding or cell entry; Potency, µM (highest dose often 37.8 µM), for the others: top-dose activity change, negative = inhibition, actives largely listed as inhibitors; Marburg virus pseudotyped entry inhibition, cell reporter; 300,000 tested, 1.8% active; calls by dose curve; tested in HEK293 cells; also: potency is read from the fitted curve at half-maximal effect
Starred values were filed as active, the others as inactive; ? = inconclusive; · = no result shown; + = active, no number; [ ] = remark or other dose. Unless noted, calls follow the shape of the dose curve; as a rule, active = well fitted curve in the direction sought with a large enough effect; inconclusive = small, poorly fitted or top-dose-only effect, or another doubt; inactive = no such curve, though single readings can be large; an effect the other way counts as inactive or inconclusive. % is scaled to controls: 0 for no effect and ±100 for the full control effect.

SMILES | LASV entry inh | FMDV inh | FBPA Giardia inh | HCMV antiviral | HCV inhibitor | Marburg entry inh
Cc1cc(C)n(CCc2nc(-c3ccc(-c4ccccc4)cc3)cs2)n1 | 13%[46.1 µM] | 4% | 0% | -65* | ? | 11%[46.1 µM]
CCOc1ccc(N2CC(NC(=O)c3ccc(S(=O)(=O)N4CCCCC4)cc3)CC2=O)cc1 (centres undefined) | -8%[46.1 µM] | -18% | · | -25 | · | ·
C=C1C(=O)OC2C1C(OC(=O)C(C)=CC)CC(=C)C1C(O)C3OC3(C)C21O (centres undefined) | -15%[46.1 µM] | 28µM* | · | ? | -28% | -23%
Cc1ccc2nc(N(CCCN(C)C)C(=O)c3ccco3)sc2c1 | 11%[46.1 µM] | 25% | -1% | -28 | 10µM* | ·
COC(=O)c1sc2cccc(F)c2c1S(=O)(=O)NCc1ccc(Cl)cc1 | 12%[46.1 µM] | 52% | · | -5 | · | ·
O=C(Nc1cccc(S(=O)(=O)C(F)F)c1)c1ccc(S(=O)(=O)N2CCCCC2)cc1 | ? | 28µM* | -7% | ? | ? | ?
COC(=O)c1cc(CNC(=O)c2sccc2-c2ccccc2)ccc1OC | · | ? | 6% | 40 | 11µM* | ·
COc1cccc(C(=O)CC2c3c(c(Br)c4c(c3OC)OCO4)CCN2C)c1 (centres undefined) | · | 8% | -8% | · | · | ·
COC(=O)C(C(=O)OC)[C@@H](NC(=O)OCc1ccccc1)c1ccccc1 | · | · | 0% | · | · | ·
CCN(CC)C(=O)c1cccc2nc3ccccc3nc12 | 23% | 5% | 3% | -16 | 23% | -11%
Cc1ccccc1S(=O)(=O)N[C@H]1CC[C@@]23CCCN2C(=O)CCC[C@H]3[C@H]1Cc1ccccc1 | · | · | · | -11 | · | ·
O=[N+]([O-])c1ccc(COc2cccc(CNc3ccc(F)cc3)c2)cc1 | -25% | -7% | -6% | 3 | 11% | ?
COc1ccc(C(=O)/C=C/Nc2cc(C)ccn2)cc1 | ? | -46% | -8% | 10 | -2% | 1.3µM*
Fc1ccc(C(OCCN2CCN(CCCc3ccccc3)CC2)c2ccc(F)cc2)cc1 | 3.7µM* | ? | -6% | -99* | · | 7.1µM*
Cc1cc(C)c(C)c(OCC(=O)Nc2ccc(S(=O)(=O)Nc3nc(C)cc(C)n3)cc2)c1 | -7%[46.1 µM] | 62% | · | 19 | · | 17%[46.1 µM]
O=C(NCc1ccccc1Cl)c1ccc(NC(=O)N2CCSc3ncccc32)cc1 | 4%[46.1 µM] | -4% | · | + | · | ·
Cc1ccccc1C(=O)N1CCN(c2ncnc3c2cnn3-c2ccccc2)CC1 | -15% | 20µM* | 0% | ? | 7.9µM* | ?
COc1ccc(S(=O)(=O)N2CCC(n3c(C(F)(F)F)nc4cccnc43)CC2)cc1OC | 0%[46.1 µM] | -19% | · | -8 | · | ·
CCCCCCCCCC[n+]1cccc2c3ccccc3ccc21 | · | ? | 5% | -108* | 4µM* | ·
COc1cccc(Nc2ncc3nc(C)c(=O)n(C4CC4)c3n2)c1 | · | 18% | 6% | · | · | ·
CC(OC(=O)c1ccccc1NCCO)C(=O)Nc1ccc(S(=O)(=O)N2CCOCC2)cc1 (centres undefined) | 6% | -17% | · | -20 | 8.9µM* | -21%[46.1 µM]
CCCCCCCC[n+]1cccc2c3ccccc3ccc21 | · | ? | -3% | -97* | 1.4µM* | ·
O=c1c2ccccc2oc2cc(C#CC3(O)CCCCC3)ccc12 | · | 11µM* | · | -80* | ? | ·
C[N+]1=CC2=c3c1c(O)c1c(c3=NCC2)C2(C=C(Br)C(=O)C(Br)=C2)CCN1 | · | · | · | -102* | · | ·
CN(c1ccccc1)S(=O)(=O)c1ccc(C(=O)NCc2ccccc2CN2CCCC2)cc1 | 12% | ? | · | ? | 10µM* | ?
O=C(CCc1ccccc1)NC(NC(=S)Nc1ccc(Cl)cc1)C(Cl)(Cl)Cl (centres undefined) | ? | -13% | 0% | -39 | -12% | 11µM*
Cc1ccccc1-c1nn(-c2ccc(F)cc2F)cc1CNCCN(C)C | 7% | -3% | 8% | -34 | -16% | -7%[46.1 µM]
CC(C)NC(=O)N1CCC(c2nc3ccccc3s2)CC1 | · | -5% | -1% | 41 | 8% | ·
